Assay results taken from PubChem BioAssay.

These compounds were tested against NADPH oxidase 5 (Homo sapiens) (UniProt Q96PH1) (assay: compounds shifting NOX5 Amplex Red fluorescence – cell-based, HEK293-NOX5, NOX inhibitor project, primary screen (AID 1161)). Details: HEK293-NOX5, ionomycin, 45 min, higher = more signal.
Chain of NADPH oxidase 5 (Homo sapiens) (Q96PH1 whole entry, looked up): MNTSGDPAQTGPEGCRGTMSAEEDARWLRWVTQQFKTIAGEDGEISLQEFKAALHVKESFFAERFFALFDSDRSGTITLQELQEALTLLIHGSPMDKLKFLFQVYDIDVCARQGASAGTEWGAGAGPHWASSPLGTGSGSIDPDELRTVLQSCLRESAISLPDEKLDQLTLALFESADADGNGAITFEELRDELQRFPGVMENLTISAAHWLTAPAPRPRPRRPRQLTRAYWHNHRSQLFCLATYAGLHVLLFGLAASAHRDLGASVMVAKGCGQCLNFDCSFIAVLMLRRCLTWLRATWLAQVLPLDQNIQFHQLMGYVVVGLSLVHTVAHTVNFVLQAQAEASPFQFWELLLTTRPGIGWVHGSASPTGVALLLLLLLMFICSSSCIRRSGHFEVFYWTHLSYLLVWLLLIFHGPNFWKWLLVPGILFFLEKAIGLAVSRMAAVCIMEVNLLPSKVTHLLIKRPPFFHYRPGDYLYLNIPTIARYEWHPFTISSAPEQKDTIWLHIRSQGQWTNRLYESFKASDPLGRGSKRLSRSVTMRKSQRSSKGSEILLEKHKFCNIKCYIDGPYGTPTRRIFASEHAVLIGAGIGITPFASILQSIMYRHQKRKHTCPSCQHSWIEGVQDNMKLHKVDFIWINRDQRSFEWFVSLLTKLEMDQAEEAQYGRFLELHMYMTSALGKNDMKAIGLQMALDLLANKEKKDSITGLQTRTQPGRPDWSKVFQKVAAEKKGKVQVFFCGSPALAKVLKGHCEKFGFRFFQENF

| Structure (SMILES) | z-score |
| --- | --- |
| CCOC(=O)[C@H](Cc1ccccc1)NC(=O)CCC1CC(OC(=O)NCc2ccc3c(c2)OCO3)CC2(CCCC(COC(=O)NCCOC)O2)O1 (stereo partly specified) | -2.16 |
| CCOC(=O)[C@H](Cc1ccccc1)NC(=O)CCC1CC(OC(=O)NCc2ccc3c(c2)OCO3)CC2(CCCC(COC(=O)NCCCN3CCCC3=O)O2)O1 (stereo partly specified) | -0.044 |
| COC(=O)[C@H](C)NC(=O)CCC1CC(OC(=O)NCCc2ccc(F)cc2)CC2(CCCC(COC(=O)NCCOc3ccccc3)O2)O1 (stereo partly specified) | 0.382 |
| O=C1CCCC=C1C(O)C1CCCCC1 (stereo unspecified) | -0.928 |
| CCOC(=O)NN=C1C[C@@H](O)[C@@H](O)[C@@H]2[C@@H]3C(=O)N(c4ccc(F)cc4F)C(=O)[C@@H]3CC[C@H]12 | -0.472 |
| CC(=O)OC[C@H]1O[C@H](CC=NO[C@@H](C)c2cc(-c3c(C)cc(C)cc3C)no2)C=C[C@@H]1OC(C)=O | -2.99 |
| CCOC(=O)CCN1C(=O)[C@H]2[C@H]3[C@H](O)[C@H](O)CC(=NO[C@@H]4O[C@H](CO)[C@@H](O)[C@H](O)[C@H]4O)[C@H]3CC[C@H]2C1=O | -0.9 |
| CCOC(=O)[C@H](CC(C)C)NC(=O)CCC1CC(OC(=O)NCCc2ccc(F)cc2)CC2(CCCC(COC(=O)NCc3cccc(C(F)(F)F)c3)O2)O1 (stereo partly specified) | 0.401 |
| C[C@H]1CC[C@@H](C(=O)O)N[C@@H]1c1cccc(N2CCCC2=O)c1 | 0.682 |
| CC(=O)OC[C@H]1O[C@@H](ON=C2[C@H]3CCn4c(=O)n(-c5ccccc5)c(=O)n4[C@H]3[C@H](O)[C@@H]3O[C@H]23)[C@H](OC(C)=O)[C@@H](OC(C)=O)[C@@H]1OC(C)=O | 0.187 |
| CCOC(=O)[C@H](CC(C)C)NC(=O)CCC1CC(OC(=O)NCCc2ccc(F)cc2)CC2(CCCC(COC(=O)NCCCN3CCCC3=O)O2)O1 (stereo partly specified) | 0.802 |
| CC(CCC(=O)OC[C@H]1O[C@H](C#Cc2ccccc2)C=C[C@@H]1Oc1ccc(C)cc1)=NOC[C@@H](C)[C@H](OCc1ccccc1)C(C)C | 0.919 |
| CCOC(=O)[C@H](Cc1ccccc1)NC(=O)CCC1CC(OC(=O)NCc2cccc3ccccc23)CC2(CCCC(COC(=O)NCCc3ccccc3OC)O2)O1 (stereo partly specified) | 1.06 |
| COC(=O)[C@H](C)NC(=O)CCC1CC(OC(=O)NCCc2ccc(F)cc2)CC2(CCCC(COC(=O)NCCc3ccccc3OC)O2)O1 (stereo partly specified) | -0.543 |
| CCOC(=O)NN=C1C[C@@H](O)[C@@H](O)[C@@H]2[C@@H]3C(=O)N(C[C@@H]4CCCO4)C(=O)[C@@H]3CC[C@H]12 | -0.468 |
| CON=C1c2cc(OC)ccc2O[C@H](c2cccc(OC)c2)[C@H]1O | -0.175 |
| COC(=O)[C@H](C)NC(=O)CCC1CC(OC(=O)NCc2ccc3c(c2)OCO3)CC2(CCCC(COC(=O)NCCC(C)C)O2)O1 (stereo partly specified) | 0.284 |
| C[C@H]1C=CCC(=O)OC[C@H](C)C(=O)N2CCC[C@H]2C(=O)OC1 | -0.957 |

| Structure (SMILES) | z-score |
| --- | --- |
| CCCNC(=O)OC[C@H]1O[C@H](CCON=C2C[C@@H](O)[C@@H](O)[C@@H]3[C@@H]4C(=O)N(CC)C(=O)[C@@H]4CC[C@@H]23)C=C[C@@H]1Oc1ccc(OC)cc1 | -0.818 |
| COC(=O)[C@@H]1CC[C@H](C)[C@@H](c2ccc(C)cc2)N1C(=O)c1ccc(C=NO[C@@H](C)c2cc(-c3c(C)cc(C)cc3C)no2)cc1 | 0.406 |
| CC(C)(C)N1C(=O)[C@H]2[C@H]3[C@H](O)[C@H](O)CC(=NNC(=O)OCc4ccccc4)[C@H]3CC[C@H]2C1=O | -1.11 |
| CO[C@@H]1COC(=O)CC=C[C@H](C)[C@H](OC)COC(=O)[C@@H]2CCCN2C(=O)CC=C[C@H]1C | 0.294 |
| Cc1cc2c(nc1C)CCCCN2CC(O)CN1CCCc2nc(-c3ccc(Br)cc3)ccc21 (stereo unspecified) | 0.616 |
| COc1ccc(O[C@H]2C=C[C@@H](C#Cc3ccccc3)O[C@@H]2CO)cc1 | -0.196 |
| C#CCCCON=C1C[C@@H](O)[C@@H](O)[C@@H]2[C@@H]3C(=O)N(C[C@@H]4CCCO4)C(=O)[C@@H]3CC[C@H]12 | -1 |
| O=C1[C@H]2[C@H]3[C@H](O)[C@H](O)CC(=NO[C@@H]4O[C@H](CO)[C@@H](O)[C@H](O)[C@H]4O)[C@@H]3CC[C@H]2C(=O)N1c1cccc(Oc2ccccc2)c1 | 0.544 |
| CC#CCOCCC=C1c2ccccc2[C@@H](OC)[C@@H]1C | 0.696 |
| CCOC(=O)[C@H](CC(C)C)NC(=O)CCC1CC(OC(=O)NCc2ccc3c(c2)OCO3)CC2(CCCC(COC(=O)NCCOc3ccccc3)O2)O1 (stereo partly specified) | -0.0957 |
| CON=C(C)CCN1CCCCc2nc(C)c(C)cc21 | -0.836 |
| C=CC[C@@H]1C=C[C@H](ON=CC[C@@H]2C=C[C@H](OC(C)=O)[C@@H](COC(C)=O)O2)[C@@H](CO)O1 | 1.03 |
| C[C@@H]1CC[C@@H](C(=O)O)N[C@H]1c1cccc(N2CCOCC2)c1 | 0.252 |
| CC(=O)OC[C@H]1O[C@H](CC=NOC[C@@H](O)COCc2ccco2)C=C[C@@H]1OC(C)=O | 0.0957 |
| CC(CCN1CCc2nc(-c3ccccc3)c(-c3ccccc3)cc2C1)=NO[C@H](C)c1cn([C@H](CO)Cc2ccccc2)nn1 | -1.75 |
| CCOC(=O)CCN1C(=O)[C@H]2[C@H]3[C@H](O)[C@H](O)CC(=NNC(=O)OCc4ccc(OC)cc4)[C@H]3CC[C@H]2C1=O | 0.937 |
| CC(=O)OC[C@H]1O[C@@H](ON=C(C)CCC(=O)OC[C@H]2O[C@H](C#Cc3ccccc3)C=C[C@@H]2Oc2ccc(C)cc2)[C@H](OC(C)=O)[C@@H](OC(C)=O)[C@@H]1OC(C)=O | 1.38 |
| O=C1CCCC=C1C(O)c1ccc([N+](=O)[O-])cc1 (stereo unspecified) | -0.56 |
